# Screening results deposited in PubChem by Emory University Molecular Libraries Screening Center.
# 14-3-3g Raf = modulators of human 14-3-3 gamma - Raf peptide interaction; P61981; AID 422; 0.19% of 160,000 active; inhibition, % at 40 µM; FP, 14-3-3gamma / TMR-pS259-Raf peptide binding; in the data active = inhibition above about 30%
# Target sequence (P61981 whole entry, looked up): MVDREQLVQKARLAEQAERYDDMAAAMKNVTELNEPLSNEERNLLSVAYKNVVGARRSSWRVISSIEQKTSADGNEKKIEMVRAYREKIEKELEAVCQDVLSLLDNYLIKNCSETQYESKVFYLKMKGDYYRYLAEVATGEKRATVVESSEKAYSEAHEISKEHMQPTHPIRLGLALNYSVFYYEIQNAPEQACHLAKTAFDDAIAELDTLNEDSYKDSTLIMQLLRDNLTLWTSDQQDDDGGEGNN
# Numbers stand for hits; - = inactive. This is one part of a sample in which hits are shown more often than they occur.
SMILES,14-3-3g Raf
CCOC(=O)C1C2NC(=S)N(c3ccccc3)C1(C)Oc1ccc(Br)cc12 (stereo not drawn),-
C=CCOC(=O)C1=C(C)OC(N)=C(C(=O)OCCCC)C12C(=O)N(C)c1ccccc12 (stereo not drawn),-
Cc1cc(C)cc(-n2c(=S)[nH]c3ccccc3c2=O)c1,-
CN1C(=O)C(Cc2c[nH]c3ccccc23)C(=O)N(C)C1=O,82
CCC(C)n1[nH]c(=O)c2c1NC(=O)CSC2c1ccc(Br)cc1 (stereo not drawn),-
CCCN(CCC)c1ccc([N+](=O)[O-])c2nonc12,-
Cc1ccc(-n2c(C=Cc3cc4c(cc3Br)OCO4)nc3ccccc3c2=O)cc1,-
CCOc1ccc(CNCCc2ccc(F)cc2)cc1,-
C#CCN(C)[C@@H](C)Cc1ccccc1,-
CC(C)CCn1c(=O)c(C(=O)Nc2cccnc2)c(O)c2ccccc21,-
COc1cc(NC(=O)CN2C(=O)CN=C(c3ccccc3Cl)c3cc(Cl)ccc32)cc(OC)c1OC,-
CNCCc1c[nH]c2ccccc12,-
CCC1(C(=O)c2ccc(C)cc2)C2c3cc(Br)ccc3OC(=O)C21C(=O)OC (stereo not drawn),30.5
C=CCN1C(=O)NC(=O)C(Cc2ccc(OC)c(OC)c2)C1=O (stereo not drawn),-
Nc1ccc2nonc2c1[N+](=O)[O-],31
